Test results taken from PubChem BioAssay (NCATS).
Inconclusive results are not listed. The source made the active and inactive calls. Calls follow the shape of the dose curve; as a rule, active = well fitted inhibition curve with a large enough effect; inconclusive = small, poorly fitted or top-dose-only effect; inactive = flat fitted curve, though single readings scatter.

Legend:
Experiment in all cases: qHTS profiling for inhibitors of Plasmodium falciparum proliferation (AID 504749); also: nearly all actives have a fitted effect of over 60% in size
Conditions in all cases: P. falciparum in erythrocytes, SYBR Green DNA, 72 h
3D7 = test system: 3D7
Procedure, shortened: (§1)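 Parasite proliferation within erythrocytes, 72 h exposure. Endpoint: SYBR Green I fluorescence after overnight lysis at room temperature. Controls: 0.29 uM artemisinin, DMSO.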

7G8 = test system: 7G8
Procedure, shortened: as §1

AA1029 = test system: AA1029
Procedure, shortened: as §1

AS120 = test system: AS120
Procedure, shortened: as §1

ATS189 = test system: ATS189
Procedure, shortened: as §1

ATS95 = test system: ATS95
Procedure, shortened: as §1

C2A = test system: C2A
Procedure, shortened: as §1

CP185 = test system: CP185
Procedure, shortened: as §1

CP191 = test system: CP191
Procedure, shortened: as §1

CP192 = test system: CP192
Procedure, shortened: as §1

Measured: Potency
Potency is read from the fitted curve at half-maximal effect.

CC[C@]1(O)CC2CN(CCc3c([nH]c4ccccc34)[C@@](C(=O)OC)(c3cc4c(cc3OC)N(C)[C@H]3[C@@](O)(C(=O)OC)[C@H](OC(C)=O)[C@]5(CC)C=CCN6CC[C@]43[C@@H]65)C2)C1 (stereo not given in full)
active: 3D7 794 nM | 7G8 1120 nM | AA1029 1410 nM | AS120 2510 nM | ATS189 4470 nM | ATS95 3550 nM | C2A 2820 nM | CP185 3550 nM | CP191 2820 nM | CP192 4260 nM

CC(=O)O[C@H]1C(=O)[C@@]2(C)[C@H]([C@H](OC(=O)c3ccccc3)[C@]3(O)C[C@H](OC(=O)[C@H](O)[C@@H](NC(=O)c4ccccc4)c4ccccc4)C(C)=C1C3(C)C)[C@]1(OC(C)=O)CO[C@@H]1C[C@@H]2O
active: 3D7 282 nM | 7G8 398 nM | AA1029 562 nM | AS120 398 nM | ATS189 631 nM | ATS95 631 nM | C2A 355 nM | CP185 199 nM | CP191 178 nM | CP192 675 nM
